# Test results as given in PubChem BioAssay (EPA / NIEHS).
# Values joined by “and” are separate entries in the source; they are usually repeats but may differ in a detail not shown here. Equal values may be shown once. Inconclusive results are not listed. Active and inactive are the calls of the source. How the source made its calls: active means hit-call score of the fitted dose curve at least 0.9, where 1 is the maximum; inconclusive means response in the unintended direction; inactive means score below 0.9.
# Biological target: human Vascular Endothelial Growth Factor Receptor 1 (VEGFR1), FLT1 (gene 2321) (UniProt P17948)
# Sequence (P17948 whole entry, looked up): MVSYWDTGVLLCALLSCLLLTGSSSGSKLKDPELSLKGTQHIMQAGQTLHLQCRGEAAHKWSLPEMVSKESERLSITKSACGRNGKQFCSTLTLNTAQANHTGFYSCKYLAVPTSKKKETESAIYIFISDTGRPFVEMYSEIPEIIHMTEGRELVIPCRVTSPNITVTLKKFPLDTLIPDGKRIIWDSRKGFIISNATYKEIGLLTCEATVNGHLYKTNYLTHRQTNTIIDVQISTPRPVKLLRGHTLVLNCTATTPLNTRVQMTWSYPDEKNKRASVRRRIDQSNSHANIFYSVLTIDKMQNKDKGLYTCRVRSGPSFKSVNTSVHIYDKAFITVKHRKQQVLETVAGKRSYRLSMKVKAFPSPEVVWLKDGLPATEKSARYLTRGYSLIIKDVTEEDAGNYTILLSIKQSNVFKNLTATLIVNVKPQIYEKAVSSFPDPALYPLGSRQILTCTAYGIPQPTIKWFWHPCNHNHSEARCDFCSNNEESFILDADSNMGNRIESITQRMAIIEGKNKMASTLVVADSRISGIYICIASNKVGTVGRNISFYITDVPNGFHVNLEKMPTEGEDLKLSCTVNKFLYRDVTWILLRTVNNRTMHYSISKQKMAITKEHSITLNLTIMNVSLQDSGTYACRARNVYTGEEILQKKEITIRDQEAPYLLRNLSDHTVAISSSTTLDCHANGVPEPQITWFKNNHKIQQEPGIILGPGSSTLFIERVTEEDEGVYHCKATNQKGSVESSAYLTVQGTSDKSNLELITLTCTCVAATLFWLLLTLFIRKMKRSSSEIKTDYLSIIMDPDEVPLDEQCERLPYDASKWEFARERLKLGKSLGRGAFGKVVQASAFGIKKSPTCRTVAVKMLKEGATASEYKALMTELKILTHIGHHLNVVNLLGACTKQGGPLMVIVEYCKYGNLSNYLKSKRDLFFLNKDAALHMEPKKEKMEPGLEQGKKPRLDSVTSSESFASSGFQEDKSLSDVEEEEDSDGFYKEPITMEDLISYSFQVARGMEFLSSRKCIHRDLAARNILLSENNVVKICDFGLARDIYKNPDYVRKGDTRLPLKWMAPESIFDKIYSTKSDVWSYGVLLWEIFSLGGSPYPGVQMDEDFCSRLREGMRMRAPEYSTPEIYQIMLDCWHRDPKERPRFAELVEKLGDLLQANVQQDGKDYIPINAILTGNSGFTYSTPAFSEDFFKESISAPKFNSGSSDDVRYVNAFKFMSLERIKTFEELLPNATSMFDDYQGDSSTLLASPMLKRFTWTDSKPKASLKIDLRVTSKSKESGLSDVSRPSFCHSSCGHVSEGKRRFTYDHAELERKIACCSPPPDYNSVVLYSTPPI
# Assay: NVS_ENZ_hVEGFR1: NovaScreen (NVS) Enzymatic Assay for human Vascular Endothelial Growth Factor Receptor 1 (VEGFR1) (AID 2283226)
# Method in brief: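 Cell-free assay of recombinant human VEGFR1 kinase with substrate, measured 1 h after dosing; fluorescence with electrophoretic mobility-shift separation of substrate and product, referenced to DMSO; primary screen at 25 uM in duplicate, actives then run in concentration series.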
Compound,outcome,AC50
CCOP(=S)(OCC)Oc1ccc(S(C)=O)cc1 (stereo not given),inactive,
COP(=S)(OC)Oc1cc(Cl)c(Cl)cc1Cl,inactive,
CC(=O)[O][Hg][c]1ccccc1,inactive,
Nc1ncc([N+](=O)[O-])s1,,40.4 µM (active)

# Biological target: rabbit Imidazoline 2 Central (I2C), CKB (gene 100009085) (UniProt P00567)
# Sequence (P00567 whole entry, looked up): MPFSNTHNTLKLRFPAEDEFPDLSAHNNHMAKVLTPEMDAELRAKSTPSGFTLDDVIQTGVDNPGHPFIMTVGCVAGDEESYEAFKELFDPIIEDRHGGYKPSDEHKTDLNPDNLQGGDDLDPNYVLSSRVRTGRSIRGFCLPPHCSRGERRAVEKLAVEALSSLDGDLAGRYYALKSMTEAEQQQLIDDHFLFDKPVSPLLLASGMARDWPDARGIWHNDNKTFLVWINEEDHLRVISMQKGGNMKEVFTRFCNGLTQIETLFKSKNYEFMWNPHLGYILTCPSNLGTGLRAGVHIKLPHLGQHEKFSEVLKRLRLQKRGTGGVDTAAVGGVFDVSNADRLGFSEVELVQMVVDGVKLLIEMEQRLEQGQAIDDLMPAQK
# Assay: NVS_ENZ_rabI2C: NovaScreen (NVS) Enzymatic Assay for rabbit Imidazoline 2 Central (I2C) (AID 2283228)
# Method in brief: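 Rabbit brain membranes, cell-free; readout by filter-based scintillation counting 1.5 hours after dosing, loss of signal vs DMSO. Initial duplicate test at 25 uM, then concentration-response with 50 uM top concentration.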
Compound,AC50,outcome
COc1cc(-c2ccc(N)c(OC)c2)ccc1N,10.4 µM (active) and 18.1 µM (active),
CCC(=O)C(CC(C)N(C)C)(c1ccccc1)c1ccccc1 (stereo not given),3.37 µM (active),
CCN1CCC2(CC1)COc1cc3c(cc12)N(C(=O)c1ccc(-c2ccc(-c4nnc(C)o4)cc2C)cc1)CC3,,inactive

# Biological target: human Vascular Endothelial Growth Factor Receptor 2 (VEGFR2), KDR (gene 3791) (UniProt P35968)
# Sequence (P35968 whole entry, looked up): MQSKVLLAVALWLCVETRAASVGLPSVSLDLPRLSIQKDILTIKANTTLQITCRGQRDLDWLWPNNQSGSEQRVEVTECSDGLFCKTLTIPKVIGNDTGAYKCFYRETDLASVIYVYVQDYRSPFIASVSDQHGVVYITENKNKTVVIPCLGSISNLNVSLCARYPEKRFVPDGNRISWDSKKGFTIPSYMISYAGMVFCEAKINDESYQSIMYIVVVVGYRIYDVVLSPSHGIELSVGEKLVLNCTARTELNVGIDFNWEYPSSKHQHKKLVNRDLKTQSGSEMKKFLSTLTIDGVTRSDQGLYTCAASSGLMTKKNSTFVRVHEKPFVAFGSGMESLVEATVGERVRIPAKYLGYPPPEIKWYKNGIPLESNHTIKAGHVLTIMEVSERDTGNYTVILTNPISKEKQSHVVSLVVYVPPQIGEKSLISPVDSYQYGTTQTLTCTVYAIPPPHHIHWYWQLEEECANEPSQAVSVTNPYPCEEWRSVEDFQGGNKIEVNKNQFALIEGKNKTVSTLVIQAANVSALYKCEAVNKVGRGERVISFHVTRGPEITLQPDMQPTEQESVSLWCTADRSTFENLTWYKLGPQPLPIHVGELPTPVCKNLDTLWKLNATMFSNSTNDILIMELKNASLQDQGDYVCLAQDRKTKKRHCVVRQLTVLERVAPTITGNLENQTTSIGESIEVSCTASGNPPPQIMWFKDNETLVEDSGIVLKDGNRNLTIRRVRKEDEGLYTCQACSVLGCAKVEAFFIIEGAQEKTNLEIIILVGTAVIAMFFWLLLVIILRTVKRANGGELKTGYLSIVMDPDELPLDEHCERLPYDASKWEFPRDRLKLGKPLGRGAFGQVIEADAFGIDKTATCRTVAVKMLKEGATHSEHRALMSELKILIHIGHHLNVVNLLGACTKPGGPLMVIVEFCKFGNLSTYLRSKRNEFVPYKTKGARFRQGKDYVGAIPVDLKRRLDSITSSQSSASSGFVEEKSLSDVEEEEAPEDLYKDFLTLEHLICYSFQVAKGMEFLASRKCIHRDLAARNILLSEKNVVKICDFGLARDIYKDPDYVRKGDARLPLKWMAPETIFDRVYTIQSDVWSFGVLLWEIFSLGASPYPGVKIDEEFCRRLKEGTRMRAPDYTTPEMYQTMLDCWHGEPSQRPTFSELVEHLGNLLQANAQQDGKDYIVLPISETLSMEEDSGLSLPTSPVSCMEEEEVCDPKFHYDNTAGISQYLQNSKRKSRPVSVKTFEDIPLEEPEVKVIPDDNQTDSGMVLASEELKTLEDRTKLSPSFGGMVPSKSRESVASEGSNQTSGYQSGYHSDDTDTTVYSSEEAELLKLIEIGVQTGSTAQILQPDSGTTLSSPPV
# Assay: NVS_ENZ_hVEGFR2: NovaScreen (NVS) Enzymatic Assay for human Vascular Endothelial Growth Factor Receptor 2 (VEGFR2) (AID 2283230)
# Procedure: NVS_ENZ_hVEGFR2 is a biochemical, single-readout assay that uses extracted gene-proteins in a cell-free assay. Measurements were taken 1 hour after chemical dosing in a 384-well plate.NVS_ENZ_hVEGFR2 is one of one assay component(s) measured or calculated from the NVS_ENZ_hVEGFR2 assay. It is designed to make measurements of enzyme activity, a form of enzyme reporter, as detected with fluorescence intensity signals by Fluorescence and electrophoretic mobility shift technology.Data from the assay component NVS_ENZ_hVEGFR2 was analyzed into 1 assay endpoint. This assay endpoint, NVS_ENZ_hVEGFR2, was analyzed in the positive analysis fitting direction relative to DMSO as the negative control and baseline of activity. Using a type of enzyme reporter, loss-of-signal activity can be used to understand changes in the enzymatic activity as they relate to the gene KDR. Furthermore, this assay endpoint can be referred to as a primary readout, because this assay has produced multiple assay endpoints where this one serves a enzymatic activity function. To generalize the intended target to other relatable targets, this assay endpoint is annotated to the kinase intended target family, where the subfamily is receptor tyrosine kinase.
# Binding assays used specific radioligands (tritiated, iodinated) with non-radioactive competitive displacement ligands in agonist or antagonist protocols (as indicated) and various reference compounds and inhibitors to titrate specific binding to receptors and transporters. Most enzyme assays (CYPs, kinases, phosphatases, proteases, HDACs) used recombinant protein and specific substrates (fluorescence mostly, some colorimetric and radioactive) and inhibitors, followed by a biochemical separation of substrate and product. All assays for the biochemical HTS were initially run in duplicate at a single concentration (10 uM for CYP450 assays and 25 uM for all others). Assay-chemical combinations meeting a pre-defined threshold (e.g., 30% inhibition and other criteria defined below) were then run in singleton concentration-response format with maximum concentration of 20 uM for CYPs and 50 uM for all others. Each assay was run with positive and negative controls, and concurrent controls on every plate. The follow-up (secondary) screen tested active chemical-pairs in concentration series, as well as a few additional assays not tested in the primary screen, some selected negative inactives, and several cases re-run in the concentration series for confirmatory purposes.
row,Compound,outcome
1,CC(C)(c1ccccc1)c1ccc(O)c(C(C)(C)c2ccccc2)c1,inactive
2,CCCCCCCCc1ccc(O)cc1,inactive
3,CC(C)(C)CC(C)(C)c1ccc(O)cc1,inactive
4,CC(=O)[O][Hg][c]1ccccc1,inactive
5,CCC(C)(C)c1ccc(O)c(C(C)(C)CC)c1,inactive
6,O=C1C2(Cl)C3(Cl)C4(Cl)C(Cl)(Cl)C5(Cl)C3(Cl)C1(Cl)C5(Cl)C24Cl (stereo not given),inactive
7,O=C(Nc1ccc2[nH]ccc2c1)c1cc2cc(F)ccc2n1Cc1cccc(F)c1,inactive
8,COP(=S)(OC)Oc1ccc(Sc2ccc(OP(=S)(OC)OC)cc2)cc1,inactive
